Compound activity deposited in PubChem by National Center for Advancing Translational Sciences (NCATS).
SARS PLP yeast = inhibitors of SARS-CoV papain-like protease in yeast; S. cerevisiae expressing SARS-CoV PLpro, growth rescue; Potency, µM (highest dose often 32.9 µM), most hits filed as activators; 330,000 tested, 0.19% active; calls by dose curve; further: nearly all actives have a fitted effect of over 55% in size
Pf growth 48h = P. falciparum growth inhibition at 48 hours (one generation). P. falciparum luciferase growth in erythrocytes, 48 h. Potency, µM (series often up to 28.7 µM), hits mostly inhibitors. 310,000 tested, 5.9% active. AID 504832
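In quantitative HTS format, infected erythrocytes bearing luciferase-reporter parasites were treated for a single generation at 37 C. Luminescence after adding detection reagent served as the growth measure.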
Pf growth 96h = inhibits malaria parasite growth, 96 h; 320,000 tested, 6.9% active; AID 504834; P. falciparum luciferase reporter growth, 96 h; Potency, µM (top dose mostly 28.7 µM), most hits filed as inhibitors
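Luminescence readout: decreased luciferase signal marks inhibited growth of reporter-expressing P. falciparum in infected red cells (2% hematocrit, 0.05% parasitemia final), exposed to compound two generations (96 h, 37 C, 5% CO2).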
AmpC no deterg = blocks E. coli AmpC beta-lactamase in detergent-free assay | AmpC nitrocefin hydrolysis, absorbance 480 nm, 0.0001% Triton | P00811 | Potency, µM (top dose mostly 57.1 µM), actives largely listed as inhibitors | AID 485341 | 330,000 tested, 0.52% active; further: nearly all actives have a fitted effect of over 20% in size
Target sequence (P00811 whole entry, looked up): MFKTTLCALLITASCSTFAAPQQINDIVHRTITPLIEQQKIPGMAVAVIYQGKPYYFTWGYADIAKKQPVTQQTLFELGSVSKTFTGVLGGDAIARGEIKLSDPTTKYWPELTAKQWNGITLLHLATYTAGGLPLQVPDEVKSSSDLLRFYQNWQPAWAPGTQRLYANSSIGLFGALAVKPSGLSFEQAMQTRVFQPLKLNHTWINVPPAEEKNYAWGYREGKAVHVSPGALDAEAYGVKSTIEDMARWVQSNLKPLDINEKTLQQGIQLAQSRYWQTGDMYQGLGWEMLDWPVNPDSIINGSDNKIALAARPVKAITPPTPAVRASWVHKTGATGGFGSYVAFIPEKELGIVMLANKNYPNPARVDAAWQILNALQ
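AmpC (5.3 nM in the dispensed reagent) in 20 mM phosphate pH 7.0 with 0.01% (detergent screen) or 0.0001% Triton X-100 was preincubated with compounds for 15 min at room temperature. Nitrocefin was then added from an 800 uM solution, and hydrolysis was followed at 480 nm.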
Sm TGR inh = inhibitors of Schistosoma mansoni thioredoxin glutathione reductase | Q962Y6 | purified TGR, DTNB reduction, TNB absorbance 405 nm | Potency, µM (series often up to 114 µM), actives largely listed as inhibitors | 360,000 tested, 3% active | AID 485364; further: nearly all actives have a fitted effect of over 60% in size
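Kinetic colorimetric format: TGR-catalysed, NADPH-driven DTNB reduction monitored via TNB absorbance. Enzyme dispensed at 20 nM; compound exposure 15 min at room temperature before reaction start.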
AmpC detergent = AmpC beta-lactamase inhibition with detergent present | P00811 | AmpC hydrolysis of nitrocefin, absorbance 480 nm, 0.01% Triton | Potency, µM (top dose mostly 114 µM), hits mostly inhibitors | 370,000 tested, 0.041% active | AID 485294; further: nearly all actives have a fitted effect of over 25% in size
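AmpC (5.3 nM in the dispensed reagent) in 20 mM phosphate pH 7.0 with 0.01% (detergent screen) or 0.0001% Triton X-100 was preincubated with compounds for 15 min at room temperature. Nitrocefin was then added from an 800 uM solution, and hydrolysis was followed at 480 nm.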
Of the large screens only hits and unclear results are named; the others gave an inactive call. Only some compounds are listed: those with a hit (about 12% of all), similar ones and a draw of the others. Unless noted, the call rests on the fitted dose curve; in most records, active means well fitted curve in the direction sought with a large enough effect; inconclusive means small, poorly fitted or top-dose-only effect, or another doubt; inactive means no such curve, though single readings can be large; an effect the other way counts as inactive or inconclusive.

Cc1ccc(Cn2nc(C)c(C(=O)NCC(c3ccc(F)cc3)N3CCOCC3)c2Cl)cc1 (stereo not given)	Pf growth 48h 10.4µM, Pf growth 96h inconclusive
O=C(NCc1ccc2c(c1)OCO2)c1ccc(-n2cnnn2)cc1	Pf growth 96h 1.7µM
FC(F)Oc1ccc(-n2cc(-c3ccc(Cl)cc3)[n+]3c2CCCCC3)cc1	Pf growth 48h 1.47µM, Pf growth 96h inconclusive
Cc1cccc(N2CCN(c3nc4ccc(C(=O)c5ccccc5)cc4n4cnnc34)CC2C)c1 (stereo not given)	none (no result: SARS PLP yeast, Pf growth 48h, Pf growth 96h, AmpC no deterg)
C#CCn1c(=NC(=O)c2ccc(S(=O)(=O)N3CCCc4ccccc43)cc2)sc2cc(S(N)(=O)=O)ccc21	Pf growth 48h 9.3µM, Pf growth 96h 2.9µM
Cc1ccc2scc(N3CCc4ccccc4C3)c(=O)c2c1	none (no result: SARS PLP yeast, Pf growth 48h, Pf growth 96h, AmpC no deterg)
COCC1CCCN(C(=O)c2ccc3oc(CCCc4ccccc4)nc3c2)C1 (stereo not given)	Pf growth 48h inconclusive, Pf growth 96h inconclusive, Sm TGR inh 28.2µM
O=S(=O)(c1ccc2nc(-c3ccco3)c(-c3ccco3)nc2c1)N1CCOCC1	Pf growth 48h 11.7µM, Sm TGR inh 1.58µM
COc1ccc(N(C)S(=O)(=O)c2cccc(C(=O)Nc3ccc(OC)nc3)c2)cc1	Pf growth 96h inconclusive, AmpC detergent inconclusive
C=CCn1c(SCC(=O)N2c3ccccc3Sc3ccccc32)nnc1-c1ccco1	Sm TGR inh inconclusive
COC(=O)[C@@]1(Cc2ccc(F)cc2)[C@H]2c3cc(C(=O)N(C)C)n(CCc4ccc(OC)c(Br)c4)c3C[C@H]2CN1C(=O)c1ccccc1	Pf growth 48h inconclusive, Pf growth 96h 5.86µM, AmpC detergent inconclusive
CCC(C)NC(=O)Cn1c(=O)n(CC2CCC(C(=O)NC)CC2)c(=O)c2sccc21 (stereo not given)	none (no result: SARS PLP yeast, Pf growth 48h, Pf growth 96h, AmpC no deterg)
COc1cccc2c(=O)c(SC(F)(F)C(F)C(F)(F)F)c(C)[nH]c12 (stereo not given)	Pf growth 48h 6.57µM, Pf growth 96h 3.7µM
COc1ccc(OC)c(NC(=O)[C@@]2(CC(=O)O)CC(/C=C/c3ccccc3)=NO2)c1	Sm TGR inh inconclusive
COCc1nnc(NS(=O)(=O)c2c(C)cc(C)cc2C)s1	none (no result: Pf growth 48h)
CCN(CC)C(=O)CSc1nnc2nnc3cc(Cl)ccc3n12	Pf growth 48h 4.65µM, Pf growth 96h 7.38µM
Cc1ccc(NC(=S)N(CCCN2CCOCC2)Cc2cccs2)c(C)c1	Pf growth 48h inconclusive, Pf growth 96h 9.28µM
COc1cccc(C(=O)O/N=C(\N)c2ccncc2)c1	Pf growth 96h inconclusive
COc1ccc(C2C(C#N)=C(N)OC3=C2C(=O)CCC3)cc1Cn1nc(C)c([N+](=O)[O-])c1C (stereo not given)	Pf growth 48h 11.7µM, AmpC no deterg inconclusive
Cc1nc2c(C(=O)NCCC(C)C)cnn2c(C)c1Cc1c(F)cccc1Cl	none (no result: SARS PLP yeast, Pf growth 48h, Pf growth 96h, AmpC no deterg)
COC(=O)C1CCN(S(=O)(=O)c2cc3c4c(c2)C(C)C(=O)N4CCC3)CC1 (stereo not given)	none (no result: SARS PLP yeast, Pf growth 48h, Pf growth 96h, AmpC no deterg)
O=C(CN(Cc1ccccc1Cl)S(=O)(=O)c1ccc(Cl)cc1)N/N=C/c1ccc(C(=O)O)cc1	Pf growth 96h inconclusive
COc1cc(NS(=O)(=O)c2ccc(NC(=S)NC(=O)c3ccco3)cc2)nc(OC)n1	Sm TGR inh 32µM
Cc1cccc(NC(=O)CSc2nc3nc4c(cc3c(=O)n2-c2ccccc2)CCCC4)c1	Pf growth 48h 5.2µM, Pf growth 96h 2.9µM, AmpC detergent inconclusive
COc1ccc(Cl)cc1Nc1nc(-c2sc(NC(=O)CC(C)C)nc2C)cs1	Pf growth 48h 10µM, Pf growth 96h 9.3µM
COc1ccc(COC(=O)c2[nH]c3c(c2C)C(=O)CC(c2ccc(OC)c(OC)c2)C3)cc1 (stereo not given)	none (no result: SARS PLP yeast, Pf growth 48h, Pf growth 96h, AmpC no deterg)
CCC(C(=O)N1CCN(c2cc(Cl)ccc2C)CC1)n1nc(C)n2c(cc3occc32)c1=O (stereo not given)	none (no result: SARS PLP yeast, Pf growth 48h, Pf growth 96h, AmpC no deterg)
CCCCCCCNC(=O)COc1ccc2c(c1)C(=O)CC(C)(C)O2	Pf growth 96h inconclusive (no result: Pf growth 48h)
CC(=O)CCc1oc2ccccc2c1-c1ccccc1	none
Cc1c(-c2cccc(NC(=O)Nc3ccccc3)c2)nc2ncccn12	none (no result: SARS PLP yeast, Pf growth 48h, Pf growth 96h, AmpC no deterg)
C/C(=N\N(Cc1ccccc1)c1ccccc1)c1ccncc1	Pf growth 96h inconclusive
CCC(C)(C)NC(=O)C(c1cccn1C)N(C(=O)Cn1nnc2ccccc21)c1ccccc1OC (stereo not given)	Pf growth 48h inconclusive, Pf growth 96h inconclusive, AmpC detergent inconclusive
CCNS(=O)(=O)c1ccc(CCC(=O)NCc2ccccn2)cc1	none
Cc1ccc(/C=C/C(=O)N2CC(C)CC(C)C2)o1 (stereo not given)	Sm TGR inh 2.82µM
CCCCCCn1c(N2CCN(c3ccccc3)CC2)nc2c1c(=O)[nH]c(=O)n2C	Pf growth 48h 8.3µM, Pf growth 96h 15µM
Cc1ccccc1N=C1SC(CC(=O)Nc2ccc3ccccc3c2)C(=O)N1Cc1ccccn1 (stereo not given)	Pf growth 48h 1.2µM, Pf growth 96h 3.7µM
O=C(C[n+]1cccc2ccccc21)c1ccc(NC(=O)c2ccccc2)cc1	Pf growth 48h 2.08µM, Pf growth 96h inconclusive
COc1ccc(/C=C/C(=O)N(CC(C)C)C2CCS(=O)(=O)C2)cc1 (stereo not given)	Pf growth 96h inconclusive
COc1cc(C(C)=O)ccc1OCC(=O)Nc1ccccc1N1CCCCC1	Pf growth 48h 13µM, Pf growth 96h inconclusive
COC(=O)C1=C(C)NC(C)=C(C(=O)OCCN(C)Cc2ccccc2)C1c1cccc([N+](=O)[O-])c1 (stereo not given)	Pf growth 48h 1.7µM, Pf growth 96h 2.1µM
COc1ccc(C(=O)c2cn(CC(=O)Nc3ccc4c(c3)OCCO4)c3ccc(OC)cc3c2=O)cc1	none (no result: SARS PLP yeast, Pf growth 48h, Pf growth 96h, AmpC no deterg)
COCCCNC(=S)N/N=C/c1ccc(O)cc1O	none
COc1cc(OC)c(N(C)S(=O)(=O)c2cccc(C(=O)Nc3nc(C)cs3)c2)cc1Cl	Pf growth 48h 13.1µM, Pf growth 96h inconclusive
COc1ccc(CCC(=O)N2CCN(S(=O)(=O)c3ccc4ccccc4c3)CC2)cc1	SARS PLP yeast inconclusive, Pf growth 96h inconclusive
COc1ccc(Br)cc1CNC(=O)CCSCc1ccc(C)cc1	none (no result: SARS PLP yeast, Pf growth 48h, Pf growth 96h, AmpC no deterg)
COc1cccc(NC(=O)Nc2ccncc2)c1	Pf growth 48h 10µM
CCCn1c(=NC(=O)c2ccc3c(c2)OCO3)c(C#N)cc2c(=O)n3cccc(C)c3nc21	none
O=C(NC1CCCCC1)c1ccc(S(=O)(=O)NCc2ccco2)cc1	Sm TGR inh 45µM
COc1ccc(OC)c(CCNC(=O)CN2C(=O)COc3ccc(S(=O)(=O)N4CCC(C)CC4)cc32)c1	none (no result: SARS PLP yeast, Pf growth 48h, Pf growth 96h, AmpC no deterg)
O=C(CC12CC3CC(CC(C3)C1)C2)N1CCN(S(=O)(=O)c2cccs2)CC1	Pf growth 48h inconclusive, Pf growth 96h 13.1µM
CCOC(=O)CCS(=O)(=O)c1nc(-c2ccccc2)cc(C(F)(F)F)n1	Sm TGR inh 28µM (no result: Pf growth 96h)
O=C(Nc1ccccc1C(=O)N1CCCCC1)c1nsc2ccccc12	none (no result: SARS PLP yeast, Pf growth 48h, Pf growth 96h, AmpC no deterg)
NC(=O)c1nsc(C(=O)N(c2ccccc2)C(C(=O)NC2CCCC2)c2ccncc2)c1N (stereo not given)	none
